According to the supplement of paper PMC9023506:
Counter-ions that a name gives are not always drawn.

The molecules below were run on Danio rerio larvae (5 dpf) (assay: excitability to 1-s acoustic pulses, difference vs DMSO (percentage points (treated minus DMSO)); higher = more of the behaviour than the DMSO vehicle control). Conditions: 10 µM; exposure time: 3 h pre-incubation + 3 h imaging.
Protocol: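 5-dpf wild-type zebrafish larvae were imaged in 96-well plates. They were treated with 190 Tocris FDA-approved drugs at 10 µM (1 µl/ml DMSO) for 3 h before and 3 h during imaging at 28.5 °C, 48 larvae per drug. Automated image analysis gave % time moving and optomotor responses. Values are drug group mean minus DMSO vehicle mean (n=844), in percentage points, for 10 behaviours.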

| Structure (SMILES) | excitability to 1-s acoustic pulses |
| --- | --- |
| O=C(NCC1CCCCN1)c1cc(OCC(F)(F)F)ccc1OCC(F)(F)F (stereo not given) [Flecainide acetate] | 5.58 |
| CC(C)C(=O)Nc1ccc([N+](=O)[O-])c(C(F)(F)F)c1 [Flutamide] | -5.4 |
| COC(c1ccccc1)(c1ccccc1)[C@H](Oc1nc(C)cc(C)n1)C(=O)O [Ambrisentan] | -1.87 |
| Nc1nc(F)nc2c1ncn2[C@@H]1O[C@H](CO)[C@@H](O)[C@@H]1O [Fludarabine] | 3.42 |
| Cc1ccccc1C(=O)Nc1ccc(C(=O)N2CCCC(O)c3cc(Cl)ccc32)c(C)c1 (stereo not given) [Tolvaptan] | 6.31 |
| OCCN(CCO)c1nc(N2CCCCC2)c2nc(N(CCO)CCO)nc(N3CCCCC3)c2n1 [Dipyridamole] | -3.05 |
| NC(=O)c1ncn([C@@H]2O[C@H](CO)[C@@H](O)[C@H]2O)n1 [Ribavirin] | -0.206 |
| CC(=O)Oc1ccccc1C(=O)O [Aspirin] | 10.2 |
| CC(C)(C(=O)c1cccnc1)c1cccnc1 [Metyrapone] | 12.2 |
| Cc1nc(Nc2ncc(C(=O)Nc3c(C)cccc3Cl)s2)cc(N2CCN(CCO)CC2)n1 [Dasatinib] | 16.9 |
| CC(C)c1ccc2oc3nc(N)c(C(=O)O)cc3c(=O)c2c1 [Amlexanox] | 6.32 |
| O=C(Nc1c(Cl)cncc1Cl)c1ccc(OC(F)F)c(OCC2CC2)c1 [Roflumilast] | 16.7 |
| C#C[C@]1(O)CC[C@H]2[C@@H]3CCC4=CC(=O)CC[C@@H]4[C@H]3CC[C@@]21CC [Levonorgestrel] | 1.14 |
| CCCc1nc2c(C)cc(-c3nc4ccccc4n3C)cc2n1Cc1ccc(-c2ccccc2C(=O)O)cc1 [Telmisartan] | 12.8 |
| N#Cc1ccc2[nH]cc(CCCCN3CCN(c4ccc5oc(C(N)=O)cc5c4)CC3)c2c1 [Vilazodone hydrochloride] | 16.8 |
| CN1CC2c3ccccc3Oc3ccc(Cl)cc3C2C1 (stereo not given) [Asenapine maleate] | 15 |
| COc1cc(N)c(Cl)cc1C(=O)NC1CCN(CCCOc2ccc(F)cc2)CC1OC (stereo not given) [Cisapride] | 16.4 |
| N[C@@H]1[C@H]2CN(c3nc4c(cc3F)c(=O)c(C(=O)O)cn4-c3ccc(F)cc3F)C[C@@H]12 [Trovafloxacin mesylate] | 11.3 |
| N#Cc1ccc(C(c2ccc(C#N)cc2)n2cncn2)cc1 [Letrozole] | -0.518 |
| CNS(=O)(=O)Cc1ccc2[nH]cc(CCN(C)C)c2c1 [Sumatriptan succinate] | -8.18 |

| Structure (SMILES) | excitability to 1-s acoustic pulses |
| --- | --- |
| COc1cc2nccc(Oc3ccc(NC(=O)C4(C(=O)Nc5ccc(F)cc5)CC4)cc3)c2cc1OC | 17.1 |
| CCCCCCCCc1ccc(CCC(N)(CO)CO)cc1 | 14.4 |
| CC(=O)Oc1cc2c(s1)CCN(C(C(=O)C1CC1)c1ccccc1F)C2 (stereo not given) [Prasugrel] | 5.57 |
| CN1CCC[C@@H]1Cc1c[nH]c2ccc(CCS(=O)(=O)c3ccccc3)cc12 [Eletriptan hydrobromide] | 3.9 |
| Nc1ncn([C@@H]2O[C@H](CO)[C@@H](O)[C@H]2O)c(=O)n1 [5-Azacytidine] | -3.59 |
| COc1ccccc1Oc1c(NS(=O)(=O)c2ccc(C(C)(C)C)cc2)nc(-c2ncccn2)nc1OCCO [Bosentan] | -1.1 |
| CCC(=O)O[C@]1(C(=O)SCF)[C@H](C)C[C@H]2[C@@H]3C[C@H](F)C4=CC(=O)C=C[C@]4(C)[C@@]3(F)[C@@H](O)C[C@@]21C [Fluticasone propionate] | 1.18 |
| CC(C)c1nc(CN(C)C(=O)N[C@H](C(=O)N[C@@H](Cc2ccccc2)C[C@H](O)[C@H](Cc2ccccc2)NC(=O)OCc2cncs2)C(C)C)cs1 [Ritonavir] | 7.52 |
| CN(C)CC/C=C1/c2ccccc2COc2ccc(CC(=O)O)cc21 [Olopatadine hydrochloride] | 3.92 |
| CCN(CC)CCNC(=O)c1c(C)[nH]c(/C=C2\C(=O)Nc3ccc(F)cc32)c1C [Sunitinib malate] | 14.4 |
| COc1ccccc1OCC(O)CN1CCN(CC(=O)Nc2c(C)cccc2C)CC1 (stereo not given) [Ranolazine dihydrochloride] | 1.94 |
| Nc1ncn([C@H]2C[C@H](O)[C@@H](CO)O2)c(=O)n1 [Decitabine] | 6.23 |
| CC#C[C@]1(O)CC[C@H]2[C@@H]3CCC4=CC(=O)CCC4=C3[C@@H](c3ccc(N(C)C)cc3)C[C@@]21C [Mifepristone] | 5.32 |
| CN(C)CCc1c[nH]c2ccc(Cn3cncn3)cc12 [Rizatriptan benzoate] | -3.58 |
| Cc1cc2c(s1)Nc1ccccc1N=C2N1CCN(C)CC1 [Olanzapine] | 3.32 |
| CC(C)(C(=O)O)c1ccc(C(O)CCCN2CCC(C(O)(c3ccccc3)c3ccccc3)CC2)cc1 (stereo not given) [Fexofenadine hydrochloride] | -6.48 |
| CCOc1nc2cccc(C(=O)O)c2n1Cc1ccc(-c2ccccc2-c2noc(=O)[nH]2)cc1 [Azilsartan] | -0.616 |
| C[C@@H]1C[C@H]2[C@@H]3CCC4=CC(=O)C=C[C@]4(C)[C@@]3(F)[C@@H](O)C[C@]2(C)[C@@]1(O)C(=O)CO [Dexamethasone] | -5.75 |
| CCCCC(=O)N(Cc1ccc(-c2ccccc2-c2nnn[nH]2)cc1)[C@H](C(=O)O)C(C)C [Valsartan] | -1.54 |
| CCc1nc(N)nc(N)c1-c1ccc(Cl)cc1 [Pyrimethamine] | 6.41 |
